Measured values published in ChEMBL document CHEMBL3433997, “St. Jude Leishmania screening dataset” (2016).

Tests used:
Type in all cases: functional
[1] = target: Solute carrier family 2, facilitated glucose transporter member 1 (Homo sapiens) (UniProt P11166); assay: ST_JUDE_LEISH: Cytotoxicity at 2uM final concentration against transgenic Leishmania Mexicana promastigotes LmGLUT1 that are glucose transport deficient and complemented with the human glucose transporter GLUT1. Activity is measured by DNA content using SYBR green in vitro
[2] = target: Hexose transporter 1 (Plasmodium falciparum) (UniProt O97467); assay: ST_JUDE_LEISH: Cytotoxicity at 2uM final concentration against transgenic Leishmania Mexicana promastigotes LmPfHT that are glucose transport deficient and complemented with the Plasmodium falciparum hexose transporter. Activity is measured by DNA content using SYBR green in vitro
[3] = target: Glucose transporter (Leishmania mexicana) (UniProt O61059); assay: ST_JUDE_LEISH: Cytotoxicity at 2uM final concentration against transgenic Leishmania Mexicana promastigotes LmGT2 that are glucose transport deficient and complemented with the L. Mexicana glucose transporter 2. Activity is measured by DNA content using SYBR green in vitro

Solute carrier family 2, facilitated glucose transporter member 1 (Homo sapiens), sequence (P11166 whole entry): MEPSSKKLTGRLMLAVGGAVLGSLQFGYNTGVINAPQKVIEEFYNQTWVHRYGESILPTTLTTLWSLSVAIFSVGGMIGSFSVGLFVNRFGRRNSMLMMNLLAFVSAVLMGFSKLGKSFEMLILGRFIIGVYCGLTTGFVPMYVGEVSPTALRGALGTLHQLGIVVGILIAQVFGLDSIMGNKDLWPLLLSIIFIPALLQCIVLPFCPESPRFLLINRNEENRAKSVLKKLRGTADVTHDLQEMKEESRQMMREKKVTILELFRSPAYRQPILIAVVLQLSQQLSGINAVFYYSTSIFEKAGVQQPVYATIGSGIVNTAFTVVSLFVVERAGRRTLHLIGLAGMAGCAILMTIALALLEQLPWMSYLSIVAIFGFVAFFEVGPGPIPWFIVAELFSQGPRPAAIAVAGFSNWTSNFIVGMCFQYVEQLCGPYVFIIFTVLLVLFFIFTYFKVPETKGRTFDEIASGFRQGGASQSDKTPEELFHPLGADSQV

| Structure (SMILES) | inhibition [1] | inhibition [2] | inhibition [3] |
| --- | --- | --- | --- |
| O=C(NCc1ccccc1)c1ncn(CCCN2CCC(N3CCCC3)CC2)c1-c1ccc(Cl)c(Cl)c1 | -1.45% | -1.01% | -1.08% |
| CN(C)CCCN1CCN(C(=O)c2cc3cc(-c4ccccc4)ccc3n2S(=O)(=O)c2ccccc2)CC1 | 60.9% | 24.3% | 2.85% |
| O=C(Cn1c(CCc2cccc(F)c2F)cc(=O)c2ccccc21)N(CCN1CCCC1)Cc1ccc(-c2ccc(C(F)(F)F)cc2)cc1 | 1.56% | 2.33% | 2.03% |
| Cc1cc([N+](=O)[O-])ccc1NC(=O)Nc1cccc(C(F)(F)F)c1 | 5.58% | 3.9% | 4.81% |
| COc1cc2c(OC)cccc2cc1CNCCCCCCNCc1cc2cccc(OC)c2cc1OC | 0.11% | 6.08% | -0.11% |
| COc1ccc2cc(-c3nc(-c4c(Cl)cccc4Cl)[nH]c3-c3ccnc(NCCCN4CCCCC4C)c3)ccc2c1 (stereo not given) | 0.59% | -0.07% | 0.19% |
| N=C(Nc1cccc(Cc2ccccc2)n1)Nc1ncccn1 | 2.06% | 1.79% | 1.88% |
| COc1cc(CN2CCC(C(=O)Nc3ccc(-c4cccc(C)c4)cc3)CC2)ccc1O | 8.11% | 7.03% | 4.91% |
| CCNc1cc(C(=O)N[C@@H](Cc2ccccc2)[C@H](O)CNC(C)(C)CC(C)(C)C)c(F)c(N2CCCCS2(=O)=O)c1 | -2.27% | -1.17% | -0.53% |
| O=C1OC(c2cc3ccccc3n2S(=O)(=O)c2ccccc2)(c2cc3ccccc3n2S(=O)(=O)c2ccccc2)c2ccccc21 | 1.65% | 1.8% | 2.01% |
| O=C(Nc1cccc(-c2nn3ccccc3c2-c2ccnc(Nc3ccccc3)n2)c1)c1c(F)cccc1F | 0.96% | 5.19% | 1.51% |
| CCCCNc1nccc2ccc(-c3ccncc3)cc12 | 3.45% | 4.02% | 4.26% |
| CN(C)CCCNCc1ccc(-c2ccc(CNCCc3ccccc3)cc2)cc1 | -0.43% | 0.15% | -0.49% |
| c1cc2[nH]c(CCc3nc4cc(C5=NC6CCCCC6N5)ccc4[nH]3)nc2cc1C1=NC2CCCCC2N1 (stereo not given) | 19.7% | 18.5% | 6.48% |
| CCc1cccc2c(C#N)cn(CC(=O)Nc3ccc(OC)cc3)c12 | 0.84% | 3.26% | 1.27% |
| Cc1ccc2[nH]c(C3CCCNC3)c(-c3ccncc3)c2c1 (stereo not given) | 9.43% | 9.43% | 8.51% |
| Cc1c(CCNC(=O)CCCN2CC(C)CC(C)C2)c2ccccc2n1C (stereo not given) | 1.14% | 3.38% | 3.01% |
| CCOc1cc(C(=O)NCCCN2CCN(c3cccc(Cl)c3)CC2)ccc1-c1nc2cc(Cl)c(F)cc2[nH]1 | -0.54% | -0.11% | -0.18% |

| Structure (SMILES) | inhibition [1] | inhibition [2] | inhibition [3] |
| --- | --- | --- | --- |
| O=C(NCC1CCC(CNCCc2ccccc2)CC1)Nc1ccc(Cl)c(Cl)c1 (stereo not given) | -0.7% | -1.96% | -2.11% |
| CC(=O)Nc1cccc(C(=O)Nc2cccc(-c3ccc(-c4nc5cc(F)ccc5[nH]4)cc3)c2)c1 | 2.1% | 2.11% | 1.46% |
| COc1ccccc1C1CN(Cc2coc3ccccc3c2=O)Cc2ccccc2O1 (stereo not given) | 0.38% | 0.56% | 0.45% |
| CCNC(C)(C)CN(Cc1ccc(-c2ccc(C(F)(F)F)cc2)cc1)C(=O)Cn1c(SCc2ccc(F)cc2)nc(=O)c2c1CCC2 | 8.5% | 5.99% | 5.46% |
| O=C(Nc1cccc([N+](=O)[O-])c1)N(Cc1ccc(Cl)c(Cl)c1)C1CCNCC1 | 5.08% | 3.21% | 3.8% |
| CN1CCN(CC(=O)Nc2cccc(-c3cccc(-c4nc5cc(F)ccc5[nH]4)c3)c2)CC1 | 0.82% | 1.22% | 3.51% |
| Fc1ccc2[nH]c(-c3cccc(-c4ccc(CN5CCN(c6cnccn6)CC5)cc4)c3)nc2c1 | 14.3% | 12.5% | 8.14% |
| OCCC1CCN(Cc2ccc(-c3ccc(-c4nc5ccccc5[nH]4)cc3)cc2)CC1 | 8.45% | 5.85% | 5.76% |
| O=C(N[C@@H](CC1CCCCC1)C(=O)NC1CCCc2ccccc21)c1ccc(O)c(-c2ccc(Cl)c(Cl)c2)c1 (stereo not given in full) | 1.23% | 0.75% | 0.12% |
| CN(C)CCN(C)Cc1cccc(-c2ccc3c(Nc4ccc(F)cc4Cl)ccnc3c2)c1 | 1.88% | 4.55% | 12.7% |
| Fc1cc(Cl)ccc1Nc1ccnc2cc(-c3ccc(CN4CCSCC4)o3)ccc12 | 1.72% | 3.56% | 8.14% |
| COc1ccc2nccc([C@@H](O)CN3CCC(NC(=O)C(c4cc5ccccc5s4)N4CCN(c5ccccc5OC)CC4)CC3)c2c1 (stereo not given in full) | 1.84% | 1.89% | 0.56% |
| CNCCNCc1cccc(-c2ccc(-c3nc4ccccc4[nH]3)cc2)c1 | -1.56% | 0.67% | -0.51% |
| CC1CCCCN1Cc1cccc(-c2c[nH]c3nc(NC4CCCC4)ncc23)c1 (stereo not given) | 10.8% | 6.53% | 6.08% |
| O=C(/C=C/c1ccc(Cl)c(Cl)c1)NCCCCCCN1CCCN(C(=O)Nc2ccc(C(F)(F)F)cc2)CC1 | 2.54% | 2.95% | 2.88% |
| COc1ccc(Cn2c(Nc3cccc(C(F)(F)F)c3)nc3cc(C(=O)NC4CC4)cnc32)cc1Cl | -1.9% | -0.56% | -3.22% |
| Cn1cncc1C(=O)Nc1cccc(-c2cccc(-c3nc4cc(F)ccc4[nH]3)c2)c1 | 4% | 3.24% | 1.75% |
